The record followed here is PubChem BioAssay (NCATS).

Several values for one entry are separate records, joined by “and”; a condition that tells them apart may be missing. Equal values may be shown once. Inconclusive results are not listed. Where a call stands in place of a potency, no number is given. Activity calls are given as the source filed them. Calls come from the whole dose curve.

The nature of the first test: Cytotoxicity counterscreen for inhibitors of SARS-CoV-2 cell entry (AID 1645845). Note: nearly all actives have a fitted effect of over 50% in size. The settings on record: cell viability (SARS-CoV-2 entry assay cells); series mostly up to 57.1 µM; activity change, negative = cytotoxicity: at the top concentration. In short, it runs like this:
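48 h compound treatment (after 1 h preincubation), HEK293-ACE2 cells, 37 C/5% CO2; ATP luminescence endpoint; normalized to cell wells and media blanks.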
As to `Clc1cccc(Cl)c1NC1=NCCN1`, the result was inactive.
Consider `NS(=O)(=O)c1cc2c(cc1Cl)NC(C(Cl)Cl)NS2(=O)=O` (configuration not stated), for which the Potency result was “inactive”.
As for `CC(=O)OCC(=O)[C@@]1(O)CC[C@H]2[C@@H]3CCC4=CC(=O)C=C[C@]4(C)[C@@]3(F)[C@@H](O)C[C@@]21C`, the “activity change, negative = cytotoxicity” value was 1.81% (inactive).
With `N#Cc1ccc(C(c2ccc(C#N)cc2)n2cncn2)cc1`, the Potency entry was “inactive”.
For the molecule `O=C(O)CCCCC(=O)O`, the “activity change, negative = cytotoxicity” value is 2.12% (inactive).
On the same count and under the same terms, the value for `CC1CC(OC(=O)c2ccccc2O)CC(C)(C)C1` (configuration not stated) was -5.63% (inactive).
The same measure, in the same setting: the value for `CCCC(=O)O[C@]1(C(=O)CO)CC[C@H]2[C@@H]3CCC4=CC(=O)CC[C@]4(C)[C@H]3[C@@H](O)C[C@@]21C` was 0.897% (inactive).
As for `NCCCC[C@H](N[C@@H](CCc1ccccc1)C(=O)O)C(=O)N1CCC[C@H]1C(=O)O`, the call was inactive.
Regarding `CCCCCCCC/C=C/C(=O)O`, the “activity change, negative = cytotoxicity” value was 4.95% (inactive).
With `Nc1ncnc2nc[nH]c12`, the “activity change, negative = cytotoxicity” value was 2.72% (inactive).
On to `COc1cc(C)nc(-n2nc(C)cc2OC)n1`, for which the molecule was classed as inactive.
Still for that read-out and setting: the value for `Cc1ccsc1/C=C/C1=NCCCN1C` was “inactive”.
Consider `CC(=O)Nc1c(I)cc(I)c(C(=O)O)c1I`, for which the “activity change, negative = cytotoxicity” value was -0.869% (inactive).
On to `NS(=O)(=O)c1ccc(Cl)c(S(N)(=O)=O)c1`, for which the molecule was classed as inactive.
The same measure, in the same setting: the value for `O=C(O)/C=C(\CC(=O)O)C(=O)O` was “inactive”; that for `CC(C)(C)NC[C@H](O)COc1nsnc1N1CCOCC1` was “inactive”.
On to `Nc1ccc(S(=O)(=O)Nc2ccc(Cl)nn2)cc1`, for which the “activity change, negative = cytotoxicity” value was -1.81% (inactive).
Take `O=C(CCBr)N1CCN(C(=O)CCBr)CC1`: the molecule was classed as inactive.
For `CC(C)C(=O)c1c(C(C)C)nn2ccccc12`, the “activity change, negative = cytotoxicity” value is -7.98% (inactive).
Still for that read-out and setting: the value for `CC(=O)OCC[N+](C)(C)C` was 1.82% (inactive).
As for `C/C=C1\[C@H]2C=C(C)C[C@]1(N)c1ccc(=O)[nH]c1C2`, the result was inactive.
The same measure, in the same setting: in the case of `CC[N+](CC)(CCNC(=O)C(=O)NCC[N+](CC)(CC)Cc1ccccc1Cl)Cc1ccccc1Cl` it was “inactive”.

The next test is described as follows: Primary qHTS to identify inhibitors of SARS-CoV-2 cell entry (AID 1645846). Note: nearly all actives have a fitted effect of over 45% in size. Note: potency is the fitted concentration of half-maximal effect. The conditions noted are these: SARS-CoV-2 pseudovirus cell entry assay, luminescence; activity change, negative = inhibition: at 57.1 µM (top of the series) unless noted; series mostly up to 57.1 µM. An outline of the steps: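 HEK293-ACE2 (Expi293F, stable hACE2), 1500 cells/well, o/n 37C; cpd 23 nL pin, 1 h; MLV-PP w/ SARS-CoV-2-S (Wuhan-Hu-1, Δ19 C-term); 48 h 37C; Bright-Glo luminescence; normalized vs S-PP and bald PP.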
In general terms: Quantitative high-throughput screening tests each substance at several concentrations.
Regarding `COc1cc(C)c(/C=C/C(C)=C/C=C/C(C)=C/C(=O)O)c(C)c1C`, the activity change, negative = inhibition is -1.85%.
In the case of `Cc1cc2c(cc1S(N)(=O)=O)S(=O)(=O)CCC2`, the molecule was classed as inactive.
The same measure, in the same setting: the value for `O=C(O)CCCC[C@@H]1SC[C@@H]2NC(=O)N[C@@H]21` was “inactive”.
Still for that read-out and setting: in the case of `CCCCCCCCCCCCSCCOCCO` it was “inactive”.
As for `NC[C@H]1O[C@H](O[C@H]2[C@H](O)[C@@H](O[C@H]3O[C@H](CO)[C@@H](O)[C@H](N)[C@H]3O)[C@H](N)C[C@@H]2N)[C@H](O)[C@@H](O)[C@@H]1O`, the activity change, negative = inhibition is -26.4% [at 5.25 µM].
For the molecule `CCC(Cc1c(I)cc(I)c(N)c1I)C(=O)O` (configuration not stated), the molecule was classed as inactive.
Still for that read-out and setting: the value for `CC(C)(C(=O)c1cccnc1)c1cccnc1` was “inactive”.
Still for that read-out and setting: the value for `CCCCC(CC)CN1CN(CC(CC)CCCC)CC(C)(N)C1` (configuration not stated) was “inactive”; that for `CCCCC(=O)OCC(=O)[C@H]1[C@H](C)C[C@H]2[C@@H]3C[C@H](F)C4=CC(=O)C=C[C@]4(C)[C@@]3(F)[C@@H](O)C[C@@]21C` was “inactive”.
Take `O=C1O[C@H](CO)[C@@H](O)[C@H](O)[C@H]1O`: the activity change, negative = inhibition was -15.4%.
As for `CCCc1ccc(OCC(=O)N2CCN(C(=O)COc3ccc(CCC)cc3OC)CC2)c(OC)c1`, the activity change, negative = inhibition is -6.24%.
In the case of `CNC(=O)c1c(I)c(NC(C)=O)c(I)c(C(=O)O)c1I`, the molecule was called inactive.
For the molecule `COC(=O)c1ccc(O)cc1`, the result was inactive.
On to `CN(C)CCOc1ccc(/C(=C(/CCCl)c2ccccc2)c2ccccc2)cc1`, for which the Potency was 15.8 µM (active) and 20 µM (active).
Still for that read-out and setting: in the case of `CN(C)c1ccc2nc3ccc(=[N+](C)C)cc-3sc2c1` it was 8.91 µM (active) and 7.08 µM (active).
`CC(=O)Nc1ccccc1`: the activity change, negative = inhibition came to 4.61%.
As to `NNC(=O)c1ccncc1`, the Potency result was “inactive”.
Regarding `CCC[C@@H]1C[C@@H](C(=O)N[C@@H]([C@H]2O[C@H](SC)[C@H](O)[C@@H](O)[C@H]2O)[C@H](C)Cl)N(C)C1`, the activity change, negative = inhibition is -7.46%.
As for `Clc1cccc(Cl)c1NC1=NCCN1`, the molecule was classed as inactive.
With `NS(=O)(=O)c1cc2c(cc1Cl)NC(C(Cl)Cl)NS2(=O)=O` (configuration not stated), the activity change, negative = inhibition was -2.02% and -6.06%.
Same read-out and setting: in the case of `CC(=O)OCC(=O)[C@@]1(O)CC[C@H]2[C@@H]3CCC4=CC(=O)C=C[C@]4(C)[C@@]3(F)[C@@H](O)C[C@@]21C` it was 2.18%; in that of `N#Cc1ccc(C(c2ccc(C#N)cc2)n2cncn2)cc1`, 0.824% and -10.9%.
Take `O=C(O)CCCCC(=O)O`: the molecule was classed as inactive.
On the same count and under the same terms, in the case of `CC1CC(OC(=O)c2ccccc2O)CC(C)(C)C1` (configuration not stated) it was “inactive”.
With `CCCC(=O)O[C@]1(C(=O)CO)CC[C@H]2[C@@H]3CCC4=CC(=O)CC[C@]4(C)[C@H]3[C@@H](O)C[C@@]21C`, the activity change, negative = inhibition was -10%.
On the same count and under the same terms, the value for `NCCCC[C@H](N[C@@H](CCc1ccccc1)C(=O)O)C(=O)N1CCC[C@H]1C(=O)O` was -27.7%.
Regarding `CCCCCCCC/C=C/C(=O)O`, the call was inactive.
On the same count and under the same terms, in the case of `Nc1ncnc2nc[nH]c12` it was “inactive”.
The same measure, in the same setting: in the case of `COc1cc(C)nc(-n2nc(C)cc2OC)n1` it was “inactive”.
Take `Cc1ccsc1/C=C/C1=NCCCN1C`: the activity change, negative = inhibition is -11.3%.
For the molecule `CC(=O)Nc1c(I)cc(I)c(C(=O)O)c1I`, the call was inactive.
On to `NS(=O)(=O)c1ccc(Cl)c(S(N)(=O)=O)c1`, for which the molecule was called inactive.
With `O=C(O)/C=C(\CC(=O)O)C(=O)O`, the activity change, negative = inhibition came to 0.545%.
Same read-out and setting: in the case of `CC(C)(C)NC[C@H](O)COc1nsnc1N1CCOCC1` it was -5.6%.
`Nc1ccc(S(=O)(=O)Nc2ccc(Cl)nn2)cc1`: the molecule was classed as inactive.
`O=C(CCBr)N1CCN(C(=O)CCBr)CC1`: the call was inactive.
The same measure, in the same setting: in the case of `CC(C)C(=O)c1c(C(C)C)nn2ccccc12` it was “inactive”.
As to `CC(=O)OCC[N+](C)(C)C`, the activity change, negative = inhibition was 3.83%.
As for `C/C=C1\[C@H]2C=C(C)C[C@]1(N)c1ccc(=O)[nH]c1C2`, the call was inactive.
Same read-out and setting: in the case of `CC[N+](CC)(CCNC(=O)C(=O)NCC[N+](CC)(CC)Cc1ccccc1Cl)Cc1ccccc1Cl` it was “inactive”.
